Experiment [1] deals with Serine/threonine-protein kinase MRCK alpha (Homo sapiens) (UniProt Q5VT25). The conditions noted are these: at 0.1 µM.
Experiment [2] shares this target. The note with it: at 1 µM.
For experiment [3], the target named is Serine/threonine-protein kinase MRCK beta (Homo sapiens) (UniProt Q9Y5S2). The note with it: at 0.1 µM.
Experiment [4] has the same target. The conditions noted are these: at 1 µM.
In experiment [5] the target is Ribosomal protein S6 kinase alpha-5 (Homo sapiens) (UniProt O75582). The note with it: at 0.1 µM.
Experiment [6] shares this target. The conditions noted are these: at 1 µM.
Experiment [7] deals with Ribosomal protein S6 kinase alpha-4 (Homo sapiens) (UniProt O75676). The note with it: at 0.1 µM.
For experiment [8] the target is unchanged. The conditions noted are these: at 1 µM.
In experiment [9] the target is Ribosomal protein S6 kinase beta-1 (Homo sapiens) (UniProt P23443). The conditions noted are these: at 0.1 µM.
Experiment [10] has the same target. The note with it: at 1 µM.
Experiment [11] addresses T1, 3-phosphoinositide-dependent protein kinase 1 (Homo sapiens) (UniProt O15530).
T1 sequence (whole entry): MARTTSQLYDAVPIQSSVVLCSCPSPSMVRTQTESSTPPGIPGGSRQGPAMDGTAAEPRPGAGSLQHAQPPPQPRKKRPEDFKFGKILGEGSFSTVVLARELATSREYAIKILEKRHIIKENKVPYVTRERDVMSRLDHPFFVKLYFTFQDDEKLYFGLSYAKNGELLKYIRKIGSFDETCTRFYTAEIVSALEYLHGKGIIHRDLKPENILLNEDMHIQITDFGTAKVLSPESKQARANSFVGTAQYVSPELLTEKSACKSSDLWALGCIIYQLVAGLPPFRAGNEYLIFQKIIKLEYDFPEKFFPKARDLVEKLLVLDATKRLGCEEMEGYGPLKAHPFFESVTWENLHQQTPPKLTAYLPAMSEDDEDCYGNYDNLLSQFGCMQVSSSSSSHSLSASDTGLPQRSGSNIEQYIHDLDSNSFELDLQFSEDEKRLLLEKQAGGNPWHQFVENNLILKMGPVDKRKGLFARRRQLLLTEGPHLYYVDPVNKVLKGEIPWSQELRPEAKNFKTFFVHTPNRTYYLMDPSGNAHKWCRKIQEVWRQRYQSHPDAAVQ
The conditions noted are these: at 0.1 µM.

The target of experiment [12] is cAMP-dependent protein kinase catalytic subunit alpha (Homo sapiens) (UniProt P17612). The conditions noted are these: at 0.1 µM.
For experiment [13] the target is unchanged. The note with it: at 1 µM.
The target in experiment [14] is Protein kinase C alpha type (Homo sapiens) (UniProt P17252). The conditions noted are these: at 0.1 µM.
Experiment [15] has the same target. The note with it: at 1 µM.
The target in experiment [16] is Protein kinase C beta type (Homo sapiens) (UniProt P05771). The conditions noted are these: at 0.1 µM.
Experiment [17] shares this target. The conditions noted are these: at 1 µM.
In experiment [18] the target is Protein kinase C eta type (Homo sapiens) (UniProt P24723). The conditions noted are these: at 0.1 µM.
The target is the same in experiment [19]. The note with it: at 1 µM.
Experiment [20] addresses Protein kinase C gamma type (Homo sapiens) (UniProt P05129). The conditions noted are these: at 0.1 µM.

From ChEMBL document CHEMBL1961873, “Compounds: GSK PKIS; Assays: Nanosyn kinase panel” (2012) come the findings set out here.

For orientation: inhibition means the drop in the measured response relative to a control, in per cent.

Ribosomal protein S6 kinase alpha-4 (Homo sapiens), sequence (O75676 whole entry, looked up): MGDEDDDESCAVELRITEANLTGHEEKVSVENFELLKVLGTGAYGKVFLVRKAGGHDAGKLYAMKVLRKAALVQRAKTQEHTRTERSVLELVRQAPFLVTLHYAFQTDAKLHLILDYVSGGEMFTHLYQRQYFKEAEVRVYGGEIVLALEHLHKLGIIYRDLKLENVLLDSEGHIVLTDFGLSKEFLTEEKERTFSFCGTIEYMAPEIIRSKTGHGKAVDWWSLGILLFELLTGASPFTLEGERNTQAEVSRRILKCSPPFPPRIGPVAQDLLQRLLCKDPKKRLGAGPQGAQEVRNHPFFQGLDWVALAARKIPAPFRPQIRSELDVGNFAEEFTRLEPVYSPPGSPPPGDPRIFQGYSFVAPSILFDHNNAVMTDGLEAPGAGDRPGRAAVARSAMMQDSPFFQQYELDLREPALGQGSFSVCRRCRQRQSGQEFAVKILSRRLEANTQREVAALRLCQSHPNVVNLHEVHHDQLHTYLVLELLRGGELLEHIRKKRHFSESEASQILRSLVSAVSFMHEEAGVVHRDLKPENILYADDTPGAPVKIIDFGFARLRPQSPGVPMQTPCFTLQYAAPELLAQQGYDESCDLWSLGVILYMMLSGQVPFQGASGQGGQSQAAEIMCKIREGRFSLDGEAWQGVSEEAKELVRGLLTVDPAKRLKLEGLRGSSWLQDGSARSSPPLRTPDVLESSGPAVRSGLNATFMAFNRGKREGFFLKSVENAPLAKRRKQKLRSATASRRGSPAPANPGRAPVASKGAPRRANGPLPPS
Protein kinase C eta type (Homo sapiens), sequence (P24723 whole entry): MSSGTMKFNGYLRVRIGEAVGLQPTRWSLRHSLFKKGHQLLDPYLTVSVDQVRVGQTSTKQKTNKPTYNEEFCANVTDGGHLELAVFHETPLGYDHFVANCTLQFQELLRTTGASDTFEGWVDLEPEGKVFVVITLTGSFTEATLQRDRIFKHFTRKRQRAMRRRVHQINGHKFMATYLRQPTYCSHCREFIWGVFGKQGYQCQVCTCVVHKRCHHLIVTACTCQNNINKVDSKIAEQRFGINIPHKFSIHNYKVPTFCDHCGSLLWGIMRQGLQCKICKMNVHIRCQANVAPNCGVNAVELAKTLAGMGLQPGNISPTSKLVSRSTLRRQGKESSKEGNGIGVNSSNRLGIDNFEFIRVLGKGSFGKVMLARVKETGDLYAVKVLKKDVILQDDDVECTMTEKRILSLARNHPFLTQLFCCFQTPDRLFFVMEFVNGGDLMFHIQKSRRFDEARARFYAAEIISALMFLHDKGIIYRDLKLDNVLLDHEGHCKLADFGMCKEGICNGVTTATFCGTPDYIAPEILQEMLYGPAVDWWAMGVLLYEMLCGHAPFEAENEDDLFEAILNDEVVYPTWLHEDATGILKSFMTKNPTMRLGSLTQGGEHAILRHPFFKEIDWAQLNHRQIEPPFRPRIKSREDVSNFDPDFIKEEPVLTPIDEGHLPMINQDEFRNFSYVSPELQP
Serine/threonine-protein kinase MRCK beta (Homo sapiens), sequence (Q9Y5S2 whole entry): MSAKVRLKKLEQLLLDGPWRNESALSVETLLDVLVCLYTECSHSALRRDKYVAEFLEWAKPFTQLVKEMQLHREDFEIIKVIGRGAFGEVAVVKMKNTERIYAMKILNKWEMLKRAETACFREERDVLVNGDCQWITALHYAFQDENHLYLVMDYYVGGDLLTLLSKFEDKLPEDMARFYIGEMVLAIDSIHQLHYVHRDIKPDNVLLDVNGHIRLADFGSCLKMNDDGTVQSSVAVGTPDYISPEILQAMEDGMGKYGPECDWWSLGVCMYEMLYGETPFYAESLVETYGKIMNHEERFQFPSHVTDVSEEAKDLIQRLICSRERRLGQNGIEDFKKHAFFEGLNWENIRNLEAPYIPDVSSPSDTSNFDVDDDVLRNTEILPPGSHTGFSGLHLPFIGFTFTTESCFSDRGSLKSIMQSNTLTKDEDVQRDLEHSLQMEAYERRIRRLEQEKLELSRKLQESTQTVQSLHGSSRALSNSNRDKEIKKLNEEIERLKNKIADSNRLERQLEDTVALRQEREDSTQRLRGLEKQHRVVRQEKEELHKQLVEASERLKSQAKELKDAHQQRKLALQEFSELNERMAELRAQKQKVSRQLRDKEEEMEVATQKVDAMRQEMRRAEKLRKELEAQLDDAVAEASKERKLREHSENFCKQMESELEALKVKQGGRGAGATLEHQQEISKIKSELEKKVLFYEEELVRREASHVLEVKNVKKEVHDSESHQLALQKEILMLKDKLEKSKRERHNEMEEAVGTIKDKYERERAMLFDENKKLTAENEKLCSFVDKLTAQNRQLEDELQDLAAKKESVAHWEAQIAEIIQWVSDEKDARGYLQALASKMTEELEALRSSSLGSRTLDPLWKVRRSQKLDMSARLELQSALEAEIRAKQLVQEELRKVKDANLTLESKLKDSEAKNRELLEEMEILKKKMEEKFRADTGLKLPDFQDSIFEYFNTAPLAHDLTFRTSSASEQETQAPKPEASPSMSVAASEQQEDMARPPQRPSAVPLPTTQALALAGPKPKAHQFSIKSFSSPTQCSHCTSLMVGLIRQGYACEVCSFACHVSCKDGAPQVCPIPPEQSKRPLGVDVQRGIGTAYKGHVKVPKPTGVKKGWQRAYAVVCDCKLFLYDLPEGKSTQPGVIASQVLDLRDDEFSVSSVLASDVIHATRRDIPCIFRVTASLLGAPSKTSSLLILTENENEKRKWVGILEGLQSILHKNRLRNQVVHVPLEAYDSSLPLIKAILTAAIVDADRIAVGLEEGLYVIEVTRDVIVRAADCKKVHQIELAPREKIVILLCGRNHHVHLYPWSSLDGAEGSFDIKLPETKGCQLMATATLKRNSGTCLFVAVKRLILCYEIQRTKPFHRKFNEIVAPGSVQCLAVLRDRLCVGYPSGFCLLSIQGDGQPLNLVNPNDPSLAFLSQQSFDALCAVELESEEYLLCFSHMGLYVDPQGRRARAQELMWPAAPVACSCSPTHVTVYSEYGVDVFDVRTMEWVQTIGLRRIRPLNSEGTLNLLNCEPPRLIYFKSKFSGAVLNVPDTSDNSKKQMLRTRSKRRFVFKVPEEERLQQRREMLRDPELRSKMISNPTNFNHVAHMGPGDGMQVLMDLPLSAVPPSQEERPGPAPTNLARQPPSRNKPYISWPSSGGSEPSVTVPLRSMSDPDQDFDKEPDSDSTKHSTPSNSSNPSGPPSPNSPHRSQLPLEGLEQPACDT
Ribosomal protein S6 kinase beta-1 (Homo sapiens), sequence (P23443 whole entry, looked up): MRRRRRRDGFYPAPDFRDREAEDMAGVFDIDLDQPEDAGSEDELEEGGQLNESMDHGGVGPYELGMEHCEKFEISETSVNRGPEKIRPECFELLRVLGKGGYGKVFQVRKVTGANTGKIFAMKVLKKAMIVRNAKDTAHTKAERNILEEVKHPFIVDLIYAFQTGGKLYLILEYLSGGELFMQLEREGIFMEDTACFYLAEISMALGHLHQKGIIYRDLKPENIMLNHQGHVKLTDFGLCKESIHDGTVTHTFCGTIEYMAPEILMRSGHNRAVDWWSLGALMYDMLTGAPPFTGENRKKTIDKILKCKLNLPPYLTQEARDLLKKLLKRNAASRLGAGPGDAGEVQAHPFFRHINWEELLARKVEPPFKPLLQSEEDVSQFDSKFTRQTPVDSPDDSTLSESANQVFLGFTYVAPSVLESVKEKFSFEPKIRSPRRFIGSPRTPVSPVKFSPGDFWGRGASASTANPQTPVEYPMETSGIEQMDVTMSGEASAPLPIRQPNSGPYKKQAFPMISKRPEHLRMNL
Protein kinase C beta type (Homo sapiens), sequence (P05771 2-671 limits assumed): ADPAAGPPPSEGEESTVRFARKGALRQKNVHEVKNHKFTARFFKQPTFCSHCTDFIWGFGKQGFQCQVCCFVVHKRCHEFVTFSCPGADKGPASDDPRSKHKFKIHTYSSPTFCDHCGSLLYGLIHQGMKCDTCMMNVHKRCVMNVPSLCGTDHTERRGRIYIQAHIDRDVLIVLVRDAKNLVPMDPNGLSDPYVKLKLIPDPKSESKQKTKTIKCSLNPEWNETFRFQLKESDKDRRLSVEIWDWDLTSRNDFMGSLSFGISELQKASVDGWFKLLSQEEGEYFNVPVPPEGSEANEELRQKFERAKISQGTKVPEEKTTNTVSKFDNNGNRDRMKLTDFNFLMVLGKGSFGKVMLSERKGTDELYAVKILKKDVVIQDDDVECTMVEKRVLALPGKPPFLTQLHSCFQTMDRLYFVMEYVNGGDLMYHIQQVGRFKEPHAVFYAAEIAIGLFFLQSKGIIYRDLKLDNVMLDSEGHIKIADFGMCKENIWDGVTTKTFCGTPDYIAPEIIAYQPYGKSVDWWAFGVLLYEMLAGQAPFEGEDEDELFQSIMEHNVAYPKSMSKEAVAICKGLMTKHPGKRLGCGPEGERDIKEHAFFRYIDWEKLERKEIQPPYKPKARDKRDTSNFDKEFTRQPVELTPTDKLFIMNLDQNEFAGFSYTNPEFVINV

Consider `CCn1c(-c2nonc2N)nc2ccncc21`, for which the inhibition in experiment [1] was found to be 1.72%; in experiment [2], 1.13%; in [3] it was 0.86%; in [4] it was 0.41%; in experiment [5] it was 1.63%; in [6], 2.9%. Besides, the inhibition in [7] is 0.33%; in experiment [8], 2.82%; in experiment [9], 1.28%; in [10], 3.8%; in [11], 2.45%; in experiment [12] it was 0.35%. Further, the inhibition was 1.02% in [13]; 0.39% in experiment [14]; 0.41% in experiment [15]; -0.82% in [16]; 1.95% in experiment [17]; 1.11% in experiment [18]. Further, the inhibition in experiment [19] was 5.32%; in [20], -2.41%.
Regarding `CCCN1CCC(Oc2cc(Nc3nc(Nc4cccc(F)c4C(N)=O)c4cc[nH]c4n3)c(OC)cc2Cl)CC1`, the inhibition in experiment [1] was 0.81%; in experiment [2], -1.24%; in experiment [3], 1.36%; in [4], 2.2%; in experiment [5], 1.01%; in experiment [6], 3.87%. Further, the inhibition was 1.03% in [7]; 1.99% in experiment [8]; -0.03% in experiment [9]; 1.36% in [10]; 1.74% in [11]; 9.14% in [12]. The inhibition is 9.18% in experiment [13]; 0.7% in [14]; 11.2% in experiment [15]; 0.29% in [16]; 1.21% in [17]; 2.42% in experiment [18]. For the same compound, the inhibition in experiment [19] worked out at 1.59%; in experiment [20] it was 2.93%.
As for `N#Cc1c(NC(=O)c2cccc3ccccc23)sc2c1CCCC2`, the inhibition in experiment [1] was -0.22%; in [2] it was -0.12%; in [3] it was 0.93%; in experiment [4] it was 1.57%; in [5] it was 7.78%; in [6], 6.93%. Besides, the inhibition in experiment [7] amounted to 1.95%; in experiment [8] it was 2.56%; in [9], 1.14%; in experiment [10], 2.63%; in [11], 1.52%; in [12], 1.59%. Also, the inhibition in experiment [13] was 1.98%; in experiment [14], 0.26%; in [15], 1.22%; in experiment [16], 1.24%; in [17], -1.28%; in [18] it was 3.52%. The inhibition in experiment [19] was 3.65%; in experiment [20] it was 2.48%.
Regarding `NCc1ccc(-c2nc(-c3ccc(Cl)c(O)c3)c(-c3ccncc3)[nH]2)cc1`, the inhibition in experiment [1] was 0.67%; in experiment [2] it was -0.06%; in experiment [3], -1.19%; in experiment [4] it was 1.3%; in experiment [5], 0.16%; in experiment [6] it was 2.56%. Besides, the inhibition in [7] is -0.59%; in [8] it was 2.82%; in experiment [9], 0.03%; in experiment [10], 0.71%; in [11] it was 2.25%; in experiment [12], 1.31%. Moreover, the inhibition is 3.95% in experiment [13]; 0.75% in [14]; 2.46% in experiment [15]; 5.37% in experiment [16]; 27.9% in experiment [17]; 1.93% in experiment [18]. Also, the inhibition in [19] stood at 3.81%; in [20] it was 0.36%.
Take `COc1ccccc1Nc1ncc(-c2ccccc2)o1`: the inhibition is -5.48% in [1]; -2.78% in experiment [2]; 0.73% in [3]; 0.66% in experiment [4]; -3.3% in [5]; -5.77% in experiment [6]. For the same compound, the inhibition was 4.65% in [7]; 2.42% in experiment [8]; 1.36% in experiment [9]; 2.44% in [10]; 7.73% in experiment [11]; 1.58% in [12]. Moreover, the inhibition in experiment [13] was 3.65%; in experiment [14], 0.95%; in experiment [15], 1.01%; in experiment [16] it was 1.34%; in [17], -6.48%; in experiment [18], 7.06%. Besides, the inhibition in [19] was 7.33%; in [20], -0.19%.
For the compound `Cc1nn(C)c2cc(N(C)c3ccnc(Nc4cccc(S(N)(=O)=O)c4)n3)ccc12`, the inhibition in experiment [1] was -1.1%; in experiment [2], 2.42%; in experiment [3], 1.01%; in experiment [4] it was 3.81%; in experiment [5] it was 10.5%; in [6], 11.1%. The inhibition in experiment [7] stood at 4.88%; in [8], 6.94%; in experiment [9], 2.3%; in experiment [10], 2.85%; in experiment [11], 1.33%; in [12] it was 2.03%. Moreover, the inhibition was 6.18% in experiment [13]; 1% in [14]; 6.39% in [15]; 1.44% in experiment [16]; 6% in experiment [17]; 4.55% in experiment [18]. Besides, the inhibition in experiment [19] came out at 2.34%; in experiment [20], 4.1%.
For the compound `O=C1NC(=O)C(N2CCc3ccccc32)=C1c1ccc(Cl)cc1`, the inhibition in experiment [1] turned out to be 0.19%; in experiment [2] it was 0.98%; in experiment [3], 0.69%; in [4], 1.86%; in experiment [5] it was 9.94%; in experiment [6], 7.93%. The inhibition in experiment [7] is 1.73%; in experiment [8], 4.02%; in [9] it was 1.81%; in experiment [10] it was 1.76%; in experiment [11], 1.64%; in experiment [12], 1.84%. The inhibition in [13] is 1.95%; in [14], 0.86%; in experiment [15], 1.6%; in [16], -0.46%; in experiment [17] it was 0.52%; in [18], 0.02%. For the same compound, the inhibition amounted to 3.59% in experiment [19] and 5.52% in experiment [20].
As to `Cc1ccc(C(=O)NC2CCCCC2)cc1-c1ccc(C(=O)NCC2CC2)cc1`, the inhibition came out at 1.04% in experiment [1]; 0.21% in experiment [2]; 1.37% in experiment [3]; 1.51% in experiment [4]; 2.76% in [5]; 3.23% in experiment [6]. Further, the inhibition in experiment [7] was 1.19%; in experiment [8] it was 2.43%; in experiment [9] it was -0.26%; in experiment [10], 0.99%; in experiment [11], 3.8%; in [12], 3.21%. Also, the inhibition in experiment [13] was 1.86%; in [14], 0.96%; in experiment [15] it was 2.17%; in experiment [16], 1.17%; in [17], 1.93%; in [18] it was 3.2%. Further, the inhibition in [19] was -0.62%; in experiment [20], 3.68%.
Regarding `CS(=O)(=O)CCN(CC#N)Cc1ccc(-c2ccc3ncnc(Nc4ccc(OCc5cccc(F)c5)c(Cl)c4)c3c2)o1`, the inhibition in experiment [1] was -0.15%; in experiment [2], -1.53%; in [3] it was -0.05%; in experiment [4] it was -0.09%; in experiment [5] it was 0.54%; in experiment [6], -1.33%. In addition, the inhibition in experiment [7] was 1.06%; in [8], 1.76%; in experiment [9], 0.1%; in [10], 0.27%; in experiment [11], 0.12%; in experiment [12], -3.08%. In addition, the inhibition in [13] was -3.11%; in [14] it was -3.93%; in experiment [15], -3.34%; in [16] it was -0.34%; in [17], -1.95%; in experiment [18] it was 2.38%. Also, the inhibition was 1.49% in experiment [19] and -0.22% in experiment [20].
On to `Nc1ncnc2occ(-c3ccc(NC(=O)Nc4cccc(C(F)(F)F)c4)cc3)c12`, for which the inhibition is -3.03% in experiment [1]; 0.21% in [2]; 0.84% in [3]; 1.21% in experiment [4]; 6.35% in experiment [5]; 19.5% in [6]. For the same compound, the inhibition in experiment [7] is 3.31%; in experiment [8], 20.8%; in experiment [9] it was 21%; in [10], 73.5%; in [11], -1.02%; in [12], 2.38%. In addition, the inhibition in [13] is 4.85%; in experiment [14] it was 0.88%; in [15] it was 1.68%; in experiment [16] it was 0.7%; in [17], 12.6%; in [18], 0.55%. In addition, the inhibition in [19] was 6.96%; in [20], -0.58%.
`CCn1c(-c2nonc2N)nc2c(C#CC(C)(C)O)nc(CN3CCCC3)cc21`: the inhibition in experiment [1] was found to be 2.53%; in [2], 0.11%; in [3], 1.98%; in experiment [4], 4.91%; in experiment [5] it was 0.29%; in experiment [6], 3.07%. Moreover, the inhibition in [7] was 2%; in [8], 6.06%; in experiment [9], 0.33%; in experiment [10] it was 1.37%; in [11], 0.46%; in experiment [12] it was 8.62%. In addition, the inhibition in experiment [13] was found to be 44.9%; in [14] it was 2.29%; in experiment [15], 6.77%; in experiment [16] it was 3.02%; in [17] it was 14.2%; in [18] it was 19.5%. In addition, the inhibition turned out to be 67.3% in [19] and 3.19% in experiment [20].
For the compound `COc1cc2c(cc1Nc1nc(N3CCc4ccccc43)c3cc[nH]c3n1)N(C(=O)CN(C)C)CC2`, the inhibition in experiment [1] is 1%; in experiment [2], -1.14%; in [3], 0.86%; in experiment [4], 1.27%; in [5], 4.25%; in experiment [6], 4.71%. Moreover, the inhibition in experiment [7] was found to be 0.65%; in [8], 1.75%; in [9], 1.59%; in experiment [10], 0.46%; in experiment [11], 1.89%; in experiment [12], 1.41%. Also, the inhibition is 0.85% in [13]; 0.7% in [14]; 1.9% in experiment [15]; 1.5% in experiment [16]; 0.59% in experiment [17]; 3.35% in experiment [18]. The inhibition in experiment [19] is -0.3%; in [20], 1.53%.
